# Hits are enriched below; roughly 1.2% of the tested compounds scored in any of these assays.
# Keap1 Nrf2 FP: disrupts human Keap1 binding to Nrf2 peptide; Q14145; Keap1 Kelch-Nrf2 peptide fluorescence polarization, 1536-well; inhibition, % at 9.4 µM; 340,000 tested, 0.15% active; AID 504523; in the data active = inhibition above about 12%;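 note: human Keap1 Kelch domain with fluorescein labeled Nrf2 9mer peptide probe; 0% = neutral control wells and 100% = peptide positive control; higher means more block of Keap1 binding to Nrf2 peptide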
# GLD-1 TGE inh: GLD-1-TGE RNA interaction inhibition (C. elegans) | inhibition, % at 5.96 µM | 320,000 tested, 0.44% active | purified GLD-1 + fluorescein TGE RNA, fluorescence polarization | Q17339 | AID 2280;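 active = percent inhibition above a per-plate cutoff, the plate mean of test compounds plus 3 SD, cut at about 30% in these data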;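 note: 0% = DMSO wells with GLD-1 and probe and 100% = wells lacking GLD-1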
# Target sequence (Q17339 whole entry, looked up): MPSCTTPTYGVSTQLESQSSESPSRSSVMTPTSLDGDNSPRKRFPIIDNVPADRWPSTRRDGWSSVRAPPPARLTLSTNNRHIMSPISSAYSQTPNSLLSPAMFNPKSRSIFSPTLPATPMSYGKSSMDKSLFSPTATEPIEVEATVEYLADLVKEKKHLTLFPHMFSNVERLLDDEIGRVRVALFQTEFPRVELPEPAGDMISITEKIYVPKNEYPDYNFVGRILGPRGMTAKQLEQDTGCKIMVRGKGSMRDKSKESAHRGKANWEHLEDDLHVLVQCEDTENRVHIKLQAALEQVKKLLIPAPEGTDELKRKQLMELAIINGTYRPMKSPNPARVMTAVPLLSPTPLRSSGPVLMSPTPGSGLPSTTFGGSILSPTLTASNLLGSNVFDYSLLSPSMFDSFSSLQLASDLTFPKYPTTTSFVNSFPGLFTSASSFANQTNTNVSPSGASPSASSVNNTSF
# eLon inh: inhibits E. coli Lon protease; purified E. coli Lon protease, fluorescence polarization; inhibition, % at 7.94 µM; P0A9M0; 360,000 tested, 0.42% active; in the data active = inhibition above about 13%, passing the limit was not always enough;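 note: 0% = enzyme with probe and DMSO and 100% = no enzyme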
# LANA DNA inh: KSHV C-LANA DNA binding inhibition; MBP-C-LANA/FAM-LBS DNA binding, fluorescence polarization; inhibition, % at 9 µM; 340,000 tested, 0.078% active;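 active = highest replicate inhibition at or above 60% at 9 µM, even if other replicates fall short; inactive = all replicates below 60% inhibition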;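 note: 0% = neutral control wells and 100% = 4 µM acridine orange control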
# MEX-5 binding: C. elegans MEX-5 TCR-2 RNA binding activity; MEX-5/FITC-TCR2 RNA binding, fluorescence polarization; hits give low values; activity score (negative = inhibition of binding), % at 10 µM; 300,000 tested, 0.38% active; AID 1832;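 active = inhibition past about -25% in most replicates, and total fluorescence under double the plate's negative control median, limit read from the data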;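 note: 0% = DMSO and -100% = 5 µM competing unlabeled TCR2 RNA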
# Bcl-xL primary: Bcl-xL (human) inhibition. GST-Bcl-xL / FITC-Bim BH3 peptide fluorescence polarization. AID 2129. 320,000 tested, 0.7% active. inhibition, % at 10.9 µM. Q07817;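 active = inhibition above the mean of all tested compounds plus 3 SD, cutoff set per campaign, cut at about 30% in these data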;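 note: 0% = DMSO wells and 100% = unlabeled Bim-BH3 peptide competitor; inhibitors lower millipolarization by displacing the labeled peptide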
# E coli Lon conf: confirmation of E. coli Lon protease inhibitors; 1,400 tested, 31% active; shares compounds with eLon inh; inhibition, % at 7.94 µM; purified E. coli Lon, fluorescence polarization; AID 602230; in the data active = inhibition above about 16%;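 note: 0% = enzyme with probe and DMSO and 100% = no enzyme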
# The depositor's hits bear a star; . = no result shown; + = active, no number.
SMILES,Keap1 Nrf2 FP,GLD-1 TGE inh,eLon inh,LANA DNA inh,MEX-5 binding,Bcl-xL primary,E coli Lon conf
O=C(NCCc1ccccc1)C1CCN(S(=O)(=O)N2CCCCCC2)CC1,-7.6,2.1,35.1*,2.1,-0.6,2.6,18.8*
COc1cc(OC)cc(C(=O)OCc2cc3ccccc3[nH]c2=O)c1,-8.4,3.7,23.1*,-0.5,1.5,6.1,-3.6
O=C(NCCc1ccc(F)cc1)c1ccncc1,1.1,6.1,18.9*,-1.0,0.0,-4.0,-11.5
Cc1occc1C(=O)N1CCCC(CO)(Cc2ccc(F)cc2F)C1 (stereo not given),-2.5,-1.4,-18.4,-0.1,-0.5,2.2,.
COc1ccc(CN2CCNC(=O)C2CC(=O)NCCCC2CCCC2)c(F)c1 (stereo not given),-1.3,-4.6,0.2,-1.8,3.3,3.4,.
CCOc1ccc(OCC(=O)NCCS(=O)(=O)N2CCN(c3ccccc3)CC2)cc1,.,.,-3.7,.,.,.,.

# Bioassay records as filed in PubChem.
